Test results from publication PMC8384837, “Expanding the binding specificity for RNA recognition by a PUF domain”.
Numbering of substitutions follows the chain as printed.

Experiments:
Test in all cases: yeast three-hybrid, YBZ-1, SC-Leu-His + 0.5 mM 3-AT, 4 days
Conditions in all cases: tags: N-Gal4 AD-HA kept; label: inside an RPR1-promoter hybrid RNA with tandem MS2 sites; ssRNA
PUM1 PUF domain R4-PFR = PUM1 PUF domain R4-PFR (Homo sapiens, UniProt Q14671 828-1176, N971P;H972F;Q975R)
Procedure, shortened: (§1)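 Pumilio-1 PUF domain libraries, randomized at the three base-contacting residues of each repeat, were co-expressed with matching RNA elements from a centromeric plasmid in strain YBZ-1, which carries a LexA–MS2 coat fusion and a HIS3 reporter. Transformants grew for four days on SC-Leu (input) or on SC-Leu-His + 0.5 mM 3-AT (selection), and the repeat regions were PCR-amplified and Illumina-sequenced. The interaction score is the log change in variant frequency from input to selection. That logarithm is base 2, with a pseudocount of 1 where a variant was absent.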

PUM1 PUF domain R6-RWT = target: T1, PUM1 PUF domain R6-RWT (Homo sapiens, UniProt Q14671 828-1176, N1043R;Y1044W;Q1047T)
T1 sequence: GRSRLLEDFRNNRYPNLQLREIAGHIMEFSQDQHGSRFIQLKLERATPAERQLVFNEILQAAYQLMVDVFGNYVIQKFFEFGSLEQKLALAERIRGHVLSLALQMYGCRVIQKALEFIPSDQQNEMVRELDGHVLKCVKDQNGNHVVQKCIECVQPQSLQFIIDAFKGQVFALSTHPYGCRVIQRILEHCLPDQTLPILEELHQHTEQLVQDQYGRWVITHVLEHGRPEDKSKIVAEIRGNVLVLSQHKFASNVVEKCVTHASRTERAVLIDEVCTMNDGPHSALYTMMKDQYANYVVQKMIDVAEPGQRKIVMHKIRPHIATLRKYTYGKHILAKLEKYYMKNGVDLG
Procedure, shortened: as §1

PUM1 PUF domain R6-CWG = target: T2, PUM1 PUF domain R6-CWG (Homo sapiens, UniProt Q14671 828-1176, N1043C;Y1044W;Q1047G)
T2 sequence: T1 sequence with R216C, T220G
Procedure, shortened: as §1

PUM1 PUF domain R5-KNC = PUM1 PUF domain R5-KNC (Homo sapiens, UniProt Q14671 828-1176, C1007K;R1008N;Q1011C)
Procedure, shortened: as §1

PUM1 PUF domain R5-GFL = PUM1 PUF domain R5-GFL (Homo sapiens, UniProt Q14671 828-1176, C1007G;R1008F;Q1011L)
Procedure, shortened: as §1

PUM1 PUF domain R5-RCR = PUM1 PUF domain R5-RCR (Homo sapiens, UniProt Q14671 828-1176, C1007R;R1008C;Q1011R)
Procedure, shortened: as §1

PUM1 PUF domain R6-HYS = target: T3, PUM1 PUF domain R6-HYS (Homo sapiens, UniProt Q14671 828-1176, N1043H;Q1047S)
T3 sequence: T1 sequence with R216H, W217Y, T220S
Procedure, shortened: as §1

PUM1 PUF domain R3-ARR = PUM1 PUF domain R3-ARR (Homo sapiens, UniProt Q14671 828-1176, C935A;Q939R)
Procedure, shortened: as §1

PUM1 PUF domain R8-PFQ = PUM1 PUF domain R8-PFQ (Homo sapiens, UniProt Q14671 828-1176, N1122P;Y1123F)
Procedure, shortened: as §1

PUM1 PUF domain R4-WAR = PUM1 PUF domain R4-WAR (Homo sapiens, UniProt Q14671 828-1176, N971W;H972A;Q975R)
Procedure, shortened: as §1

PUM1 PUF domain R8-RRP = PUM1 PUF domain R8-RRP (Homo sapiens, UniProt Q14671 828-1176, N1122R;Y1123R;Q1126P)
Procedure, shortened: as §1

PUM1 PUF domain R3-WCM = PUM1 PUF domain R3-WCM (Homo sapiens, UniProt Q14671 828-1176, C935W;R936C;Q939M)
Procedure, shortened: as §1

PUM1 PUF domain R3-GYD = PUM1 PUF domain R3-GYD (Homo sapiens, UniProt Q14671 828-1176, C935G;R936Y;Q939D)
Procedure, shortened: as §1

PUM1 PUF domain R7-GVN = PUM1 PUF domain R7-GVN (Homo sapiens, UniProt Q14671 828-1176, S1079G;N1080V;E1083N)
Procedure, shortened: as §1

PUM1 PUF domain R5-CAR = PUM1 PUF domain R5-CAR (Homo sapiens, UniProt Q14671 828-1176, R1008A;Q1011R)
Procedure, shortened: as §1

With “GGCUAGAACUAGUGGAUCCCCCGGCGCCCGGCGGCUCGAGCCCGGGUAAGUGUAUAUAGUCUGCAUGCCGCCGGGCGCCAUGCCUGCAGGUCGACUCUAGAAAACAUG” as the sequence, how does the binding signal (PUM1 PUF domain R4-PFR) read?
Its binding signal is 4.81 log2 enrichment (interaction score).

With “GGCUAGAACUAGUGGAUCCCCCGGCGCCCGGCGGCUCGAGCCCGGGUAAGUGAAAAUAGUCUGCAUGCCGCCGGGCGCCAUGCCUGCAGGUCGACUCUAGAAAACAUG” as the sequence, how does the binding signal (PUM1 PUF domain R6-RWT) read?
Its binding signal is 3.03 log2 enrichment (interaction score).

What about the binding signal (PUM1 PUF domain R6-CWG) of the same sequence?
The binding signal was 4.54 log2 enrichment (interaction score).

Which results are given for “GGCUAGAACUAGUGGAUCCCCCGGCGCCCGGCGGCUCGAGCCCGGGUAAGUGUUAAUAGUCUGCAUGCCGCCGGGCGCCAUGCCUGCAGGUCGACUCUAGAAAACAUG”?
binding signal (PUM1 PUF domain R5-KNC): 4.22 log2 enrichment (interaction score); binding signal (PUM1 PUF domain R5-GFL): 5.05 log2 enrichment (interaction score); binding signal (PUM1 PUF domain R5-RCR): 2.8 log2 enrichment (interaction score)

“GGCUAGAACUAGUGGAUCCCCCGGCGCCCGGCGGCUCGAGCCCGGGUAAGUGUAAAUAGUCUGCAUGCCGCCGGGCGCCAUGCCUGCAGGUCGACUCUAGAAAACAUG” was tested. Which binding signal (PUM1 PUF domain R6-HYS) did it give?
Its binding signal is 3.52 log2 enrichment (interaction score).

And the binding signal (PUM1 PUF domain R5-GFL)?
The binding signal was 3.65 log2 enrichment (interaction score).

What about the binding signal (PUM1 PUF domain R3-ARR) of the same sequence?
Its binding signal is 2.49 log2 enrichment (interaction score).

What about the binding signal (PUM1 PUF domain R4-PFR) of the same sequence?
The binding signal was 1.61 log2 enrichment (interaction score).

What about the binding signal (PUM1 PUF domain R8-PFQ) of the same sequence?
The binding signal was 2.66 log2 enrichment (interaction score).

And the binding signal (PUM1 PUF domain R6-CWG)?
Its binding signal is 3.03 log2 enrichment (interaction score).

What about the binding signal (PUM1 PUF domain R4-WAR) of the same sequence?
Its binding signal is 1.01 log2 enrichment (interaction score).

What about the binding signal (PUM1 PUF domain R8-RRP) of the same sequence?
Its binding signal is 2.63 log2 enrichment (interaction score).

For “GGCUAGAACUAGUGGAUCCCCCGGCGCCCGGCGGCUCGAGCCCGGGUAAGUGUAAGUAGUCUGCAUGCCGCCGGGCGCCAUGCCUGCAGGUCGACUCUAGAAAACAUG”, which binding signal (PUM1 PUF domain R3-ARR) is on record?
Its binding signal is 1.41 log2 enrichment (interaction score).

And the binding signal (PUM1 PUF domain R3-WCM)?
The binding signal was 4.19 log2 enrichment (interaction score).

And the binding signal (PUM1 PUF domain R3-GYD)?
The binding signal was 5.08 log2 enrichment (interaction score).

For “GGCUAGAACUAGUGGAUCCCCCGGCGCCCGGCGGCUCGAGCCCGGGUAAGUUUAAAUAGUCUGCAUGCCGCCGGGCGCCAUGCCUGCAGGUCGACUCUAGAAAACAUG”, which binding signal (PUM1 PUF domain R7-GVN) is on record?
The binding signal was 3.93 log2 enrichment (interaction score).

Which binding signal (PUM1 PUF domain R5-RCR) does the source give for “GGCUAGAACUAGUGGAUCCCCCGGCGCCCGGCGGCUCGAGCCCGGGUAAGUGUCAAUAGUCUGCAUGCCGCCGGGCGCCAUGCCUGCAGGUCGACUCUAGAAAACAUG” here?
Its binding signal is 3.99 log2 enrichment (interaction score).

And the binding signal (PUM1 PUF domain R5-CAR)?
The binding signal was 4.28 log2 enrichment (interaction score).
